The results in this text go back to PubChem BioAssay (EPA / NIEHS).

Broadly, the AC50 is the midpoint of the concentration-response curve, whichever way the signal moves.

Structures are written as SMILES. Inconclusive results are not listed. Calls of active or inactive are those of the source. Rule for the calls, unless noted: active = hit-call score of the fitted dose curve at least 0.9, where 1 is the maximum; inconclusive = response in the unintended direction; inactive = score below 0.9.

Test [1] in a line: ATG_GRE_CIS: Attagene CIS-FACTORIAL HepG2 Assay for human Glucocorticoid Response Elements (GRE) (AID 2282947; active = hit-call score of the fitted dose curve at least 0.9, where 1 is the maximum; inactive = score below 0.9). The conditions noted are these: HepG2 GRE cis-reporter, Attagene multiplex mRNA; actives raise or lower the signal. The procedure, abridged:
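HepG2, transient cis-reporter transfection, 24 h. Reporter mRNA: RT-PCR then CE, fluorescence. Fit both directions vs DMSO.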

A short description of test [2]: ATG_PBREM_CIS: Attagene CIS-FACTORIAL HepG2 Assay for human Phenobarbital-responsive Enhancer Module (PBREM) (AID 2282955; active = hit-call score of the fitted dose curve at least 0.9, where 1 is the maximum; inactive = score below 0.9). As to conditions: HepG2 PBREM cis-reporter, Attagene multiplexed transcription; actives raise or lower the signal. The procedure, abridged:
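Multiplexed cis-reporter readout in human hepatoma HepG2 cells; PBREM-regulated transcript quantified after 24 h exposure by fluorescent RT-PCR fragment analysis. Signal changes up or down fitted relative to DMSO.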

Test [3] can be described thus: ATG_RORE_CIS: Attagene CIS-FACTORIAL HepG2 Assay for human RAR-related Orphan Receptor Element (RORE) (AID 2282959; active = hit-call score of the fitted dose curve at least 0.9, where 1 is the maximum; inactive = score below 0.9). The conditions noted are these: HepG2 Attagene cis-factorial RORE reporter, mRNA; actives raise or lower the signal. The procedure, abridged:
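Transfect HepG2 with MRTUs; treat 24 h; extract RNA; RT with oligo(dT); PCR with reporter-specific primers; 6-FAM primer extension; HpaI digest 2 h at 37 C; capillary electrophoresis. Fit vs DMSO, bidirectional.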

The target in test [4] is Signal transducer and activator of transcription 3 (Homo sapiens) (UniProt P40763). The experiment in a line: ATG_STAT3_CIS: Attagene CIS-FACTORIAL HepG2 Assay for human Signal Transducer and Activator of Transcription 3 (STAT3) (AID 2282963; active = hit-call score of the fitted dose curve at least 0.9, where 1 is the maximum; inactive = score below 0.9). The conditions noted are these: HepG2, Attagene cis-factorial STAT3 reporter transcription; actives raise or lower the signal. The procedure, abridged: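 Uses human liver HepG2 transiently carrying cis-regulated reporter transcription units. Following 24 h dosing, reporter mRNA induction was detected by RT-PCR and capillary electrophoresis, analysed bidirectionally versus DMSO.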
Chain of Signal transducer and activator of transcription 3 (Homo sapiens) (P40763 whole entry, looked up): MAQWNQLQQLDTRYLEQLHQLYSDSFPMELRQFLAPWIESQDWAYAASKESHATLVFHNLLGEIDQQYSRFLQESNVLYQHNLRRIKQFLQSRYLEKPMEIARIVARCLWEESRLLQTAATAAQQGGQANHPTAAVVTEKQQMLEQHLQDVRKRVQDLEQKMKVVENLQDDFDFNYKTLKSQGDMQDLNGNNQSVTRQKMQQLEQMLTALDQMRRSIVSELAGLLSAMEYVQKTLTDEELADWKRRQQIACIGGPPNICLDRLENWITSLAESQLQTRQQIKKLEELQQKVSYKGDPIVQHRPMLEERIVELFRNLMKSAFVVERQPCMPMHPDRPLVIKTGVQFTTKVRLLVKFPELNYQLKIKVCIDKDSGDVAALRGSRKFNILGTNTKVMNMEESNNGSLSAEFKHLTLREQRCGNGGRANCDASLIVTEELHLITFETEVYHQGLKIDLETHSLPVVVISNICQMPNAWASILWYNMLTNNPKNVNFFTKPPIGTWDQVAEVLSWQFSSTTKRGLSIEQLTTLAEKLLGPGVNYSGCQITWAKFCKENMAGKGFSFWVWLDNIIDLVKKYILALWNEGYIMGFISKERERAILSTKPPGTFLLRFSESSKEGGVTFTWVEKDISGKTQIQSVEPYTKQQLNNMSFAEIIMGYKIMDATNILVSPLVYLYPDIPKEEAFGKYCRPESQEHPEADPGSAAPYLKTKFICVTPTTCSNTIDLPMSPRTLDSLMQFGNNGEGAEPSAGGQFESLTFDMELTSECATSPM

For test [5], the target named is Hepatocyte nuclear factor 4-alpha (Homo sapiens) (UniProt P41235). The experiment in a line: ATG_HNF4a_TRANS: Attagene TRANS-FACTORIAL HepG2 Assay for human Hepatocyte Nuclear Factor 4 alpha (HNF4a) (AID 2282982). The conditions noted are these: HepG2 HNF4a transactivation reporter, mRNA readout. The procedure, abridged: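 Using HepG2 liver cells transfected with GAL4-UAS reporter units, chemical-induced mRNA increases were assessed after 24 hours. Fluorescent RT-PCR fragments were separated by capillary electrophoresis and compared with DMSO negative controls.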
Chain of Hepatocyte nuclear factor 4-alpha (Homo sapiens) (P41235 whole entry, looked up, the tested form may be a part): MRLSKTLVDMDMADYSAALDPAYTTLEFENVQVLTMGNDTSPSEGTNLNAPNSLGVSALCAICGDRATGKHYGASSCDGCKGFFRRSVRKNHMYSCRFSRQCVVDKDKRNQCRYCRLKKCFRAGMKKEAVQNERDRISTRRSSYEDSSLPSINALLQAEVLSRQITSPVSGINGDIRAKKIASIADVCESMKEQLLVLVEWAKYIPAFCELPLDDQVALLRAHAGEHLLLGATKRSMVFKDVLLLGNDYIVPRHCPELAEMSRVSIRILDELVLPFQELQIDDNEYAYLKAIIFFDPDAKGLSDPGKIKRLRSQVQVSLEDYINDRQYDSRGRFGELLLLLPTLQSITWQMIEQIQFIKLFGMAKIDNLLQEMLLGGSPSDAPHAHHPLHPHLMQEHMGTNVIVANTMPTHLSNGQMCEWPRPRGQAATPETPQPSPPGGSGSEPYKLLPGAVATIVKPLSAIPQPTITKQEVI

A short description of test [6]: ATG_M_06_TRANS: Attagene TRANS-FACTORIAL HepG2 Assay for M06 Transcription Factor (Internal Marker) (AID 2282983).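 Note: reporter transcript level by RT-PCR then capillary electrophoresis fluorescence.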 As to conditions: HepG2 Attagene TRANS M06 internal marker reporter. The procedure, abridged: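 Read-out: fluorescent reporter cDNA fragments resolved by capillary electrophoresis after RT-PCR and HpaI cut. Source cells were HepG2 carrying transfected multi-reporter GAL4 constructs, dosed 24 h. Increase over DMSO control analysed.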

A short description of test [7]: ATG_M_32_TRANS: Attagene TRANS-FACTORIAL HepG2 Assay for M32 Transcription Factor (Internal Marker) (AID 2282984).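 Note: transcript level of a background control reporter unit measured by RT-PCR and capillary electrophoresis.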 As to conditions: HepG2 Attagene TRANS M32 internal marker reporter. The procedure, abridged: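 Fluorescence-detected mRNA induction, HepG2 liver cells, 24 h after dosing. Multiple GAL4-UAS reporter units introduced by transient transfection; background-control endpoint analysed for gain of signal against DMSO.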

For test [8], the target named is Transcriptional activator Myb (Homo sapiens) (UniProt P10242). The experiment in a line: ATG_Myb_CIS: Attagene CIS-FACTORIAL HepG2 Assay for human Myeloblastosis (Myb) Proto-Oncogene Transcription Factor (AID 2282986; active = hit-call score of the fitted dose curve at least 0.9, where 1 is the maximum; inactive = score below 0.9). As to conditions: HepG2 Attagene CIS-FACTORIAL Myb reporter transcription; actives raise or lower the signal. The procedure, abridged:
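Using HepG2 liver cells bearing transiently transfected cis-promoter reporter constructs, the assay measures induction or loss of reporter mRNA after 24 hours of dosing. Detection used fluorescently labeled RT-PCR products separated by capillary electrophoresis.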

The target of test [9] is Peroxisome proliferator-activated receptor gamma (Homo sapiens) (UniProt P37231). Nature of the test: ATG_PPARg_TRANS: Attagene TRANS-FACTORIAL HepG2 Assay for human Peroxisome Proliferator-activated Receptor-gamma (PPARg) (AID 2283007). The procedure, abridged: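 Chimeric NR-Gal4 transactivation is measured in transiently transfected HepG2 cells by reporter mRNA induction at 24 h. Detection uses RT-PCR with fluorescent labelling and capillary electrophoresis; DMSO defines baseline.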
Chain of Peroxisome proliferator-activated receptor gamma (Homo sapiens) (P37231 whole entry, looked up, the tested form may be a part): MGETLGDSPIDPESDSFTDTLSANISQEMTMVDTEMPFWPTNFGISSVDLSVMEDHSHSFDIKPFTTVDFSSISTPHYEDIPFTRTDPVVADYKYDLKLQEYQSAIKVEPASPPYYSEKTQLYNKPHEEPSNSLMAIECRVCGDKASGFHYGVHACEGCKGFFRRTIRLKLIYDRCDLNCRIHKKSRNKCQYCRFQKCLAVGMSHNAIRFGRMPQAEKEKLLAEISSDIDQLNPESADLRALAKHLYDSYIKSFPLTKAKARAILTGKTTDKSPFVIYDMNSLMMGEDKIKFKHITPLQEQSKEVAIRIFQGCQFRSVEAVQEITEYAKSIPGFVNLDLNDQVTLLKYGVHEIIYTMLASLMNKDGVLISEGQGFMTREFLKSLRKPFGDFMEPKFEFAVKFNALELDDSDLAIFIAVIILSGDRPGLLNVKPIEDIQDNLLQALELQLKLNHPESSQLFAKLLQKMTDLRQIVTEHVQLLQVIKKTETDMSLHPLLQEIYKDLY

The target of test [10] is Cellular tumor antigen p53 (Homo sapiens) (UniProt P04637). The experiment in a line: TOX21_p53_BLA_p2_ratio: Tox21 HCT-116 p53 Agonism Beta-lactamase Assay, Ratio, Phase 2 (AID 2283592). The procedure, abridged: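 Readout: blue/green (460/530 nm) FRET emission ratio after 2 h CCF4-AM loading at room temperature, excitation 405 nm. HCT116 p53 bla cells, 16 h compound exposure at 37C, 5% CO2; agonist direction fitted against DMSO baseline.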
Chain of Cellular tumor antigen p53 (Homo sapiens) (P04637 whole entry, looked up): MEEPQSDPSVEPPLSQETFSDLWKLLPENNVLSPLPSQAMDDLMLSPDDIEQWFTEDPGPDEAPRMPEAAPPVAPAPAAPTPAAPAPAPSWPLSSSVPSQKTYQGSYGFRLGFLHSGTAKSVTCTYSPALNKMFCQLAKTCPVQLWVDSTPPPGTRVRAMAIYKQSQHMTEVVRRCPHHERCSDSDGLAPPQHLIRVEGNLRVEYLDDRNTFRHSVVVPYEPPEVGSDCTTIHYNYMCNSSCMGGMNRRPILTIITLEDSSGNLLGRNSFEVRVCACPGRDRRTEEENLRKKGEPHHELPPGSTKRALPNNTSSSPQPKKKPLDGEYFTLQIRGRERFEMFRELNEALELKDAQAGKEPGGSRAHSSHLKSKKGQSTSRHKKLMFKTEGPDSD

The target is the same in test [11]. The experiment in a line: TOX21_p53_BLA_p3_ratio: Tox21 HCT-116 p53 Agonism Beta-lactamase Assay, Ratio, Phase 3 (AID 2283596). The procedure, abridged:
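Cells were seeded at 4000/well, rested 5 h at 37C, then dosed with DMSO compound solutions (217-fold dilution) for 16 h. CCF4-AM substrate was loaded for 2 h at room temperature, and the 460/530 nm emission ratio was fitted for gain of signal versus DMSO.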

Test [12] in a line: TOX21_p53_BLA_p4_viability: Viability Assessment in the Tox21 HCT-116 p53 Agonism Beta-lactamase Assay, Phase 4 (AID 2283597).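 Note: hits lower the luminescence signal meaning cytotoxicity.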 The procedure, abridged: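 ATP content by CellTiter-Glo luminescence, 30 min RT, read after the beta-lactamase ratio step. Cells: HCT116, 4000/well, compound added after 5 h, exposure 16 h at 37C. Signal loss = reduced viability.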
For test [13], the target named is Cellular tumor antigen p53 (Homo sapiens) (UniProt P04637). Nature of the test: TOX21_p53_BLA_p5_ratio: Tox21 HCT-116 p53 Agonism Beta-lactamase Assay, Ratio, Phase 5 (AID 2283599). The procedure, abridged:
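HCT-116 cells carrying a p53-inducible beta-lactamase reporter were seeded at 4000 cells/well and dosed after 5 h with compound in DMSO (217-fold dilution). After 16 h at 37C, CCF4-AM substrate was added for 2 h, and the 460/530 nm emission ratio was scored as gain-of-signal versus DMSO.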

Test [14] in a line: TOX21_p53_BLA_p5_viability: Viability Assessment in the Tox21 HCT-116 p53 Agonism Beta-lactamase Assay, Phase 5 (AID 2283600). The procedure, abridged: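 ATP luminescence (CellTiter-Glo, 30 min, RT) served as the viability read-out, with loss of signal indicating cytotoxicity. Compounds in DMSO were pinned at a 217-fold dilution onto 4000 cells/well and incubated 16 h, 37C.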

Test [15] in a line: ACEA_ER_AUC_viability: ACEA Biosciences xCELLigence Real-Time Cell Analysis on Estrogen Receptor Agonism for Viability (AID 2283782).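 Note: hit means loss of impedance signal meaning reduced cell growth or viability.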 The procedure, abridged: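 Continuous-exposure impedance cell analysis uses T-47D cells in charcoal-stripped serum, eight 1:4 dilutions topping at 100 uM final, biological duplicate. Area under the growth curve at 80 h is fitted against DMSO baseline.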

Test [16] is described as follows: ATG_NFI_CIS: Attagene CIS-FACTORIAL HepG2 Assay for human Nuclear Factor I (NFI) (AID 2282989; active = hit-call score of the fitted dose curve at least 0.9, where 1 is the maximum; inactive = score below 0.9). As to conditions: HepG2 cis-regulatory reporter, NFI response element transcription; actives raise or lower the signal. The procedure, abridged: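 HepG2, transient MRTU, 24 h exposure; RNA→cDNA→PCR→FAM label→HpaI→CE fluorescence. Bidirectional fit, DMSO = baseline.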

The target in test [17] is human Retinoid X Receptor beta (RXRb), RXRB (gene 6257) (UniProt P28702). Nature of the test: ATG_RXRb_TRANS: Attagene TRANS-FACTORIAL HepG2 Assay for human Retinoid X Receptor beta (RXRb) (AID 2283013). The procedure, abridged: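 Read-out: reporter mRNA induction via RT-PCR plus capillary electrophoresis fluorescence, analysed as signal increase relative to DMSO. Cells were human HepG2, transiently transfected with GAL4-UAS reporter constructs and chimeric receptor-Gal4 fusions, dosed for 24 h.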
Chain of human Retinoid X Receptor beta (RXRb), RXRB (gene 6257) (P28702 whole entry, looked up, the tested form may be a part): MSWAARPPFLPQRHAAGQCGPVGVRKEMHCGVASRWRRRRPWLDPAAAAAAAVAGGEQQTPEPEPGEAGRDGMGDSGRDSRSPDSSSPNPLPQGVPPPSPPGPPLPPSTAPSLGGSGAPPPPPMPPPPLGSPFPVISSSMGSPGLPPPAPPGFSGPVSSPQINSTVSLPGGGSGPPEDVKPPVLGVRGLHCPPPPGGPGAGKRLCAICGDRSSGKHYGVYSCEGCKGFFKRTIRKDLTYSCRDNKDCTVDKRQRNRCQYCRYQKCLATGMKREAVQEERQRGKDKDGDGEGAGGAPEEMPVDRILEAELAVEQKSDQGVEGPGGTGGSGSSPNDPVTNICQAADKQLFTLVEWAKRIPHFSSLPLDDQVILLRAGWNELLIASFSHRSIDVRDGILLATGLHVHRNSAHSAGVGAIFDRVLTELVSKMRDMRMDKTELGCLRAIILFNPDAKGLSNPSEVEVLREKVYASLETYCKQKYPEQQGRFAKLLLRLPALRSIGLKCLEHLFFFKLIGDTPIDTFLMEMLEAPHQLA

In test [18] the target is Cellular tumor antigen p53 (Homo sapiens) (UniProt P04637). The experiment in a line: TOX21_p53_BLA_p4_ratio: Tox21 HCT-116 p53 Agonism Beta-lactamase Assay, Ratio, Phase 4 (AID 2283601). The procedure, abridged:
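HCT116 cells carrying an inducible beta-lactamase reporter were plated at 4000 cells/well, rested 5 h, then exposed to compounds in DMSO (217-fold dilution) for 16 h at 37C. CCF4-AM substrate was loaded 2 h at room temperature; 460/530 nm emission ratio scored gain-of-signal versus DMSO.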

Test [19] has as its target Transcription factor Sp1 (Homo sapiens) (UniProt P08047). Nature of the test: ATG_Sp1_CIS: Attagene CIS-FACTORIAL HepG2 Assay for human Specificity Protein 1 (Sp1) (AID 2282961; active = hit-call score of the fitted dose curve at least 0.9, where 1 is the maximum; inactive = score below 0.9). The conditions noted are these: HepG2 Sp1 cis-reporter transcription, actives raise or lower the signal. The procedure, abridged: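 Chemicals are dosed onto HepG2 cells transfected with multiple cis-promoter reporter constructs, and after 24 h reporter RNA is reverse-transcribed, PCR-amplified and resolved by capillary electrophoresis for fluorescence quantitation; activity is scored up or down against DMSO.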

The nature of test [20]: TOX21_p53_BLA_p2_viability: Viability Assessment in the Tox21 HCT-116 p53 Agonism Beta-lactamase Assay, Phase 2 (AID 2283591).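 Note: actives lower the ATP signal meaning cytotoxicity.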 The procedure, abridged: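 HCT-116 p53-bla cells (4000/well) rested 5 h at 37C, then received compounds in DMSO (217-fold dilution) for 16 h at 37C, 5% CO2. After the CCF4 read, CellTiter-Glo was added; ATP luminescence was read after 30 min at room temperature.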

Chain of Transcription factor Sp1 (Homo sapiens) (P08047 whole entry, looked up): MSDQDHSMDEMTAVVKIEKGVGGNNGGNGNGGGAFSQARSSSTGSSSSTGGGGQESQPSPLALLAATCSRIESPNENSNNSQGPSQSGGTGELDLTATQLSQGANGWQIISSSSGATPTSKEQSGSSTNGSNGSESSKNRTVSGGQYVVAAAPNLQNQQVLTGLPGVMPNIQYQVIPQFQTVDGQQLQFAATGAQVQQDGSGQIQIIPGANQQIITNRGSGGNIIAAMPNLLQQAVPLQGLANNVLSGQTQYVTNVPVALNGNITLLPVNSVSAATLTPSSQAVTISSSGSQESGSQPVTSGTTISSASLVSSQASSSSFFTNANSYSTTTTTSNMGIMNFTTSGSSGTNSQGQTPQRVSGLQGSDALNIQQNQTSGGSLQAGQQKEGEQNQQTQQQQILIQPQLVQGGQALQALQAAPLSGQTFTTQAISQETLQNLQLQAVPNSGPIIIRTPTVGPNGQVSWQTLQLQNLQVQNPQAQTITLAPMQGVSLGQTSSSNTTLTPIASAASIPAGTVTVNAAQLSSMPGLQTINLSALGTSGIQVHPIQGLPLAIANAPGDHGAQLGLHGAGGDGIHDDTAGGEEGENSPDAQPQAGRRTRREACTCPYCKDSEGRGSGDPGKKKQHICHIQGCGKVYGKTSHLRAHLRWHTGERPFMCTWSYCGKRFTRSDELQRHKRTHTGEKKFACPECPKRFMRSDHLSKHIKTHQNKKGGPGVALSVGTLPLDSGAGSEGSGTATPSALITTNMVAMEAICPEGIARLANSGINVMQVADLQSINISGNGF
Chain of Transcriptional activator Myb (Homo sapiens) (P10242 whole entry, looked up): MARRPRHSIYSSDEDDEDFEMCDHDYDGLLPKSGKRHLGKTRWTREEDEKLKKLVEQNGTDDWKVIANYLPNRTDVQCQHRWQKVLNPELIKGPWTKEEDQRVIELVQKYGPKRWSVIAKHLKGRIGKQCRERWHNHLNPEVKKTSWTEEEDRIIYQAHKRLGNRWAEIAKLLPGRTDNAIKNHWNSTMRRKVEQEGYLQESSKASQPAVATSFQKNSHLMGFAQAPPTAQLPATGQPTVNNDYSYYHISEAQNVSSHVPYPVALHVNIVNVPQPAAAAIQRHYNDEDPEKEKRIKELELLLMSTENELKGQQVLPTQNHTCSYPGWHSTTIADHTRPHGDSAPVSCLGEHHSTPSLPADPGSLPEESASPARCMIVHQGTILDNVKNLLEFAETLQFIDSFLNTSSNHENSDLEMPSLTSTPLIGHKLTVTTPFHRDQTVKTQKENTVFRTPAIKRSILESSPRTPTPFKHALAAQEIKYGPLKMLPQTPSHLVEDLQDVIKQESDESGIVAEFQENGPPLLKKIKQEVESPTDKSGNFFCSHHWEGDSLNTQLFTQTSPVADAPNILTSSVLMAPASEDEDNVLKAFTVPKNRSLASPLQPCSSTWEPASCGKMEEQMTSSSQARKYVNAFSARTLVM

`O=CNC(N1CCN(C(NC=O)C(Cl)(Cl)Cl)CC1)C(Cl)(Cl)Cl` (stereo not drawn): the compound was classed as inactive in [1], in test [2], in [3], in test [4], in test [5] and in test [6]. For the same compound, the compound was called inactive in test [7], in test [8], in test [9], in test [10], in test [11] and in test [12]. Moreover, the result in [13], in test [14] and in test [15] was inactive.

In the case of `CSc1nc(N=[N+]=[N-])nc(NC(C)C)n1`, the outcome in test [2], in [3], in test [4], in [7], in test [8] and in test [16] was inactive. Also, the result in test [17], in test [12], in [13] and in test [18] was inactive. The AC50 in [9] is 15.4 µM (active).

Regarding `Nc1ccc(Cl)c(Cl)c1`, the outcome in test [2], in test [3], in [19], in test [6], in test [7] and in [8] was inactive. Further, the result in [16], in [9], in test [17], in test [20], in test [10] and in test [11] was inactive. The call in [12], in test [13] and in test [18] was inactive.

As to `CC(=O)C=Cc1ccccc1`, the compound was classed as inactive in test [1], in test [2], in test [3], in [19], in test [4] and in test [5]. Further, the compound was called inactive in [16], in [17] and in test [15]. Moreover, the AC50 in test [9] was 27 µM (active).

Turning to `N#CCNCC#N`, the result in test [2], in test [3], in test [19], in test [6], in test [7] and in [8] was inactive. Also, the result in test [16], in test [9], in [10], in [18] and in [15] was inactive.

Take `Cl/C=C\CCl`: the outcome in test [1], in test [2], in [3], in [4], in test [5] and in [6] was inactive. Moreover, the call in test [7], in test [8], in [16], in [9], in [17] and in test [15] was inactive.

Turning to `CCC(Br)(CC)C(=O)NC(N)=O`, the result in test [2], in [19], in [4], in test [6], in test [8] and in [16] was inactive. Besides, the outcome in [17], in [20], in test [10], in test [13] and in test [15] was inactive.

In the case of `COC(C)(C)CCC[C@H](C)C/C=C/C(C)=C/C(=O)OC(C)C`, the outcome in test [2], in test [3], in test [6], in [7], in test [16] and in test [17] was inactive. For the same compound, the compound was called inactive in test [20], in [10], in test [11], in [12], in [13] and in test [14]. For the same compound, in [18], the result was inactive. Moreover, the values for the AC50 in test [8], in test [9] and in test [15] were 165 µM (active), 7.82 µM (active) and 79.3 µM (active), respectively.

As to `COCC(=O)N(c1c(C)cccc1C)N1CCOC1=O`, the result in test [2], in test [3], in test [5], in test [7], in test [16] and in test [20] was inactive. For the same compound, the outcome in [10] and in test [13] was inactive.

For the compound `O=C(NCNC(=O)NC1C(=O)NC(=O)N1CO)NC1C(=O)NC(=O)N1CO` (stereo not drawn), the compound was classed as inactive in test [1], in [3], in test [19], in test [6], in test [8] and in test [16]. Besides, the call in test [9], in test [10], in test [11], in [12], in test [13] and in [18] was inactive. Moreover, the figures for the AC50 in test [17] and in test [15] were 39.8 µM (active) and 9.92 µM (active), respectively.
